Results on 40 molecules are retold here after PubChem BioAssay (Tox21).

Molecules are shown by their SMILES. Results filed as inconclusive are left out. Where a call stands in place of a potency, no number is given. Activity calls are given as the source filed them. Calls come from the whole dose curve.
Potency is the fitted concentration of half-maximal effect.

Acetylcholinesterase (Homo sapiens), sequence (P22303 whole entry, looked up): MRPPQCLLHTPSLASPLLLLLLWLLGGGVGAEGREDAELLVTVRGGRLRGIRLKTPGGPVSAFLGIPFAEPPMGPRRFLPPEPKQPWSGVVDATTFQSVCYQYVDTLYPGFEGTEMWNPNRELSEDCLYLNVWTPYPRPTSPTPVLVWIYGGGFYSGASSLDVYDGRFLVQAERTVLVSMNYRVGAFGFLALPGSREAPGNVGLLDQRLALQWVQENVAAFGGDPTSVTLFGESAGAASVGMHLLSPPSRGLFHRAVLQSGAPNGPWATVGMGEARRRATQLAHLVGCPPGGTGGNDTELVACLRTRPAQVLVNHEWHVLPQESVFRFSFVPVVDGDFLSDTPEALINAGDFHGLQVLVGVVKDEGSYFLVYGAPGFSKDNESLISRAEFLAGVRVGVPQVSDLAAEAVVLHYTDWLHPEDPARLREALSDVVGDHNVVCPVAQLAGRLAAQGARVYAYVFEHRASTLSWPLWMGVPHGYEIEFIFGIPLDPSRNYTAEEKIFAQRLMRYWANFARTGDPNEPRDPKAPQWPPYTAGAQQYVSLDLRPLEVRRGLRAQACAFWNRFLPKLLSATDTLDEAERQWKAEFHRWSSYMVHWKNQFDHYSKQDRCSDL

This experiment has as its target Acetylcholinesterase (Homo sapiens) (UniProt P22303). The experiment can be described thus: Acetylcholinesterase (AChE) small molecule antagonists: colormetric cell-based qHTS assay (AID 1347395). Note: nearly all actives have a fitted effect of over 30% in size. As to conditions: SH-SY5Y cells AChE activity, colorimetric (Ellman); series mostly up to 115 µM. From the text: National Center for Advancing Translational Sciences [NCATS]
Division of Preclinical Innovation [DPI]
U.S. Environmental Protection Agency [EPA]
National Institutes of Environmental Health Sciences [NIEHS]
National Toxicology Program [NTP]
U.S. Food and Drug Administration [FDA]
Acetylcholinesterase (AChE) is the primary cholinesterase in the body that hydrolyzes a key neurotransmitter, acetylcholine. Inhibition of AChE activity can lead to neurotoxicity. The known inhibitors include organophosphorous pesticides (OP), chemical warfare agents, drugs, and various phytochemicals.
A homogenous cell-based assay using the Amplite Colormetric acetylcholinesterase assay kit (AAT Bioquest, Sunnyvale, CA) was used to evaluate the chemicals in the Tox21 10K library that inhibit AChE activity. The assay uses 5, 5-dithiobis-(2-nitrobenzoic acid) (DTNB) to quantify the thiocholine produced from the hydrolysis of acetylthiocholine by AChE from the SH-SY5Y cells.
Tox21 Assay Protocol Summary:
For the cell-based AChE assay, 2,000 SH-SY5Y cells in 4 uL/well were dispensed into black, clear-bottom 1536-well plates using a Multidrop Combi dispenser (Thermo Scientific, MA). The assay plates were incubated overnight at 37 C to allow cells to attach to the wells, followed by the transfer of 23 nL of compound or DMSO (vehicle control) by a Pintool Station (Wako Automation, CA). The plates were incubated for 30 min at 37 C and 5% CO2, followed by the addition of 4 uL of detection cocktail solution (DTNB, acetylthiocholine) into each well using a Flying Reagent Dispenser (Beckman Coulter, CA) and then 90 min incubation at 37 C.
(Quantitative high-throughput screening tests each substance at several concentrations.)
In the case of `NNC(=O)c1cccnc1`, the Potency result is “inactive”.
Regarding `O=C1NCN(c2ccccc2)C12CCN(CCCOc1ccc(F)cc1)CC2`, the Potency entry is “inactive”.
Still for that read-out and setting: for `Cn1cc[n+](C)c1` (tested in a mixture with another compound) the value was “inactive”; for `O=C(NCc1cccnc1)Nc1ccc([N+](=O)[O-])cc1`, “inactive”; for `COc1nn(CSP(=S)(OC)OC)c(=O)s1`, 69.6 µM (active).
As for `O=Cc1ccc(Cl)cc1Cl`, the Potency result was “inactive”.
As to `COc1cc(Cl)c(OC)cc1Cl`, the Potency result was “inactive”.
For the molecule `CCCN(CC1CC1)c1c([N+](=O)[O-])cc(C(F)(F)F)cc1[N+](=O)[O-]`, the Potency result was “inactive”.
The same measure, in the same setting: for `O=C(O)c1ccccc1C(=O)Nc1cccc2ccccc12` the value was “inactive”; for `O=S(=O)(Cl)c1ccccc1`, “inactive”.
Turning to `NCC(CC(=O)O)c1ccc(Cl)cc1` (stereo not given), the activity, negative = inhibition was 4.84% [at 0.435 µM] (inactive).
`CCCCCCCCCC(=O)O[C@H]1CC[C@H]2[C@@H]3CCC4=CC(=O)CC[C@@H]4[C@H]3CC[C@]12C`: the Potency entry is “inactive”.
Same read-out and setting: then `COC(=O)C(Cl)C(=O)OC`, with “inactive”; and `CCCN(CCCl)c1c([N+](=O)[O-])cc(C(F)(F)F)cc1[N+](=O)[O-]`, with “inactive”; and `CC(C)(OO)c1ccccc1`, with “inactive”.
As to `NC(=O)C(Cl)(Cl)Cl`, the Potency entry is “inactive”.
In the case of `Nc1ccc(N=Nc2ccc(-c3ccc(N=Nc4c(S(=O)(=O)O)cc5cc(S(=O)(=O)O)c(N=Nc6ccccc6)c(O)c5c4N)cc3)cc2)c(N)c1`, the Potency entry is “inactive”.
The same measure, in the same setting: for `O=C(Nc1ccccc1)Nc1ccnc(Cl)c1` the value was “inactive”; for `N#Cc1ccc(Cl)cc1`, “inactive”.
Same read-out and setting: for `O=Cc1ccc2c(c1)OCO2` the value was “inactive”.
Same read-out and setting: then `CCOP(=S)(OCC)SCSCC`, with 63.3 µM (active); and `CCCCc1c(C)nc(NCC)nc1OS(=O)(=O)N(C)C`, with “inactive”.
`CC/C(=N\OC/C=C/Cl)C1=C(O)CC(C2CCOCC2)CC1=O` (stereo not given): the Potency result is “inactive”.
Take `Clc1cc(Cl)c(Cl)c(Cl)c1`: the Potency result was “inactive”.
For the molecule `C=CC(=O)OCC(C)O` (stereo not given), the Potency entry is “inactive”.
On the same count and under the same terms, then `Cc1ccc(N)cc1C`, with “inactive”; and `NS(=O)(=O)C(F)(F)C(F)(F)C(F)(F)C(F)(F)C(F)(F)C(F)(F)C(F)(F)C(F)(F)F`, with “inactive”; and `COC(=O)C(C)N(C(=O)Cc1ccccc1)c1c(C)cccc1C` (stereo not given), with “inactive”.
The same measure, in the same setting: then `c1cc2ccc3cccc4ccc(c1)c2c34`, with “inactive”; and `[CH3][Sn]([CH3])([Cl])[Cl]`, with “inactive”.
The same measure, in the same setting: then `CCO[C@H]1O[C@@H]2OC3(C)CC[C@H]4[C@H](C)CC[C@@H]([C@H]1C)[C@@]24OO3`, with “inactive”.
Consider `CCOc1ccc(C(C)(C)COCc2cccc(Oc3ccccc3)c2)cc1`, for which the Potency result is “inactive”.
On the same count and under the same terms, then `CCCCCCC#N`, with “inactive”; and `CCN(C)N=O`, with “inactive”.
The same measure, in the same setting: for `CC(c1ccc(O)cc1)(c1ccc(O)cc1)c1ccc(O)cc1` the value was “inactive”.
As to `CO[C@@H]1[C@H](OC(=O)NC(=O)CCl)CC[C@]2(CO2)[C@H]1[C@@]1(C)O[C@@H]1CC=C(C)C`, the activity, negative = inhibition was 2.96% [at 23.6 µM] (inactive).
As for `COCC(C)N(C(=O)CCl)c1c(C)csc1C` (stereo not given), the Potency result is “inactive”.
On the same count and under the same terms, for `CC(C)(C)c1cc([N+](=O)[O-])cc([N+](=O)[O-])c1O` the value was “inactive”.
As to `ClC=C(Cl)Cl`, the Potency result was “inactive”.
On the same count and under the same terms, for `O=C=Nc1ccc(Cl)cc1` the value was “inactive”.
